Results on seven molecules are retold here after PubChem BioAssay (NCATS).

The target of test [1] is Lysosomal acid glucosylceramidase (Homo sapiens) (UniProt P04062). As to the kind of experiment: Glucocerebrosidase-p2 (AID 348; in the data active means potency below about 10 µM; further: potency means the concentration at half of the fitted maximal effect). The note with it: purified GBA, blue fluorogenic substrate, 40 min. Summed up: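 Normal human glucocerebrosidase (0.2 nM) with blue fluorogenic substrate (80 uM final) in citrate/phosphate pH 5.9 with 10mM sodium taurocholate, 0.01% tween-20; 40 min RT, NaOH/glycine stop; fluorescence Ex 365/Em 440; AC50 from a titration from 0.6 nM upwards.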

A short description of test [2]: AP1 Signaling Pathway (AID 357).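 Further: ME-180 reporter cells stimulated with EGF at its EC50 level; on the % scale 0 is the no-effect control and ±100 the full control effect.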 The note with it: ME-180 AP-1-bla reporter, EGF-induced, beta-lactamase ratio, 5 h; at 7.69 µM (top of the series) unless noted. The gist of the method:
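First, ME-180 AP-1-bla cells were cultured overnight at 37 °C in low-serum Opti-MEM. Next, titrated compounds with EC50 EGF were incubated 5 hours. Finally, CCF4 was added for 2.5 hours and the 460/530 nm ratio recorded.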

The target in test [3] is Cytochrome P450 1A2 (Homo sapiens) (UniProt P05177). Description: p450-cyp1a2 (AID 410; calls by dose curve; further: potency means the concentration at half of the fitted maximal effect;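 on activity change, negative = inhibition: -100% = full effect of reference inhibitor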). The note with it: recombinant CYP1A2, luciferin-ME demethylation, luminescence; series mostly up to 11.4 µM. The gist of the method: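 O-Demethylation of luciferin 6' methyl ether by human CYP1A2 is monitored as luciferase luminescence. Substrate sits at Km (100uM); enzyme is 20nM. Values are scaled to 57 uM furafylline as maximal inhibition.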

The nature of test [4]: NFAT Signaling Pathway (AID 444).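 Further: carbachol stimulus at about its EC50 of 1 µM final; on the % scale 0 is the no-effect control and ±100 the full control effect.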 The note with it: Jurkat NFAT-bla M1, carbachol, beta-lactamase ratio, 5 h; at 7.69 µM (top of the series) unless noted. Summed up:
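Jurkat cells carrying an NFAT-driven β-lactamase reporter and co-transfected muscarinic M1 receptor were treated with compound plus carbachol (1 uM final, an EC50 level) for 5 h at 37 °C. CCF4 loading followed for 1 h at RT; 460/530 nm ratio gave %activity.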

Test [5] is described as follows: Stat Signaling Pathway (AID 446).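 Further: ME-180 cervical cancer cells given 40 pM IL-6 alongside compound; SIE-controlled beta-lactamase reporter measured as 460/530 nm FRET emission ratio; on the % scale 0 is the no-effect control and ±100 the full control effect.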 The note with it: ME-180 SIE beta-lactamase reporter, IL-6 stimulated, 5 h; at 7.69 µM (top of the series) unless noted. The gist of the method: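 Normalization used AC90 stimulation (300 pM IL-6) and AC90 inhibition (125 nM pan-JAK inhibitor at 40 pM IL-6). The underlying signal is SIE-driven beta-lactamase in ME-180 cells after 5 h IL-6 exposure with compound.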

Test [6] deals with Glucocorticoid receptor (Homo sapiens) (UniProt P04150). Description: GR-EFC Redistribution (AID 451; calls by dose curve; further: potency means the concentration at half of the fitted maximal effect). The note with it: CHO-K1 GR-EFC translocation, beta-gal luminescence, 2 h. The gist of the method:
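CHO-K1 cells stably expressing nuclear-localized β-gal enzyme acceptor and GR fused C-terminally to the enzyme donor fragment; ligand-driven nuclear translocation restores β-gal by complementation. Compounds titrated up to 46 uM final, 2 h at 37 °C; luminescence read.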

Test [7] deals with Mitogen-activated protein kinase 10 (Mus musculus) (UniProt Q61831). Description: JNK3 AlphaScreen Assay (AID 530).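 Further: kinase came from lysate of stimulated human HepG2 cells; signal reports phosphorylation of biotinylated GST-cJun 1-79 at Ser73 with 10 µM ATP; on the % scale 0 is the no-effect control and ±100 the full control effect.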 The note with it: JNK3 lysate, c-Jun phosphorylation; series mostly up to 11.4 µM. The gist of the method:
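Phosphorylation of biotinylated GST-cJun(1-79) at Ser73 is measured by AlphaScreen proximity luminescence. Enzyme is JNK3 in HepG2 lysates activated with interleukin-1beta and tumor necrosis factor alpha; ATP is 10 uM final.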
Background: Bead proximity is the source of the signal in Alpha formats.

Test [8] has as its target 3',5'-cyclic-AMP phosphodiesterase 4B (Homo sapiens) (UniProt Q07343). As to the kind of experiment: qHTS Assay for Inhibitors of PDE-IV (AID 607; active means well fitted activation curve with a large enough effect in the main read-out, with a control signal flat, not every such curve was filed as active; further: % of control where 0% means no effect). The note with it: HEK293 ACTOne CNG channel cells, membrane potential fluorescence; series mostly up to 22.9 µM. Summed up:
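HEK293 ACTOne cells with CNG channel (1000/well), endogenous PDE4; membrane potential dye, compounds up to 22.9 uM final. Fluorescence Ex 535/Em 590; RO 20-1724 (100 uM final) as reference.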

In test [9] the target is Cytochrome P450 2C19 (Homo sapiens) (UniProt P33261). Description: qHTS Assay for Inhibitors and Substrates of Cytochrome P450 2C19 (AID 899; active means well fitted curve in the direction sought with a large enough effect; an effect the other way counts as inactive or inconclusive; further: nearly all actives have a fitted effect of over 60% in size; further: potency means the concentration at half of the fitted maximal effect). The note with it: recombinant CYP2C19, luciferin-H EGE luminescence; series mostly up to 11.4 µM. Summed up:
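In 50mM KPO4, the reaction held 5nM enzyme and KM-level (10uM) Luciferin-H EGE; it ran 60 min at 37C after NADPH regeneration and a 10 min compound preincubation. Luminescence values were scaled to 57uM ketoconazole as complete inhibition.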
(In general: Quantitative high-throughput screening tests each substance at several concentrations.)

In test [10] the target is Glucocorticoid receptor (Homo sapiens) (UniProt P04150). Description: GR-GFP Redistribution (AID 450;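 active means compounds whose dose series gives a full or clear partial fitted curve of increased nuclear translocation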; further: potency means the concentration at half of the fitted maximal effect). The note with it: U2OS GR-GFP nuclear translocation, laser cytometry, 2 h.
The target in test [11] is Cytochrome P450 3A4 (Homo sapiens) (UniProt P08684). Description: qHTS Assay for Inhibitors and Substrates of Cytochrome P450 3A4 (AID 884; active means well fitted curve in the direction sought with a large enough effect; an effect the other way counts as inactive or inconclusive; further: potency means the concentration at half of the fitted maximal effect; nearly all actives have a fitted effect of over 50% in size). The note with it: recombinant CYP3A4, Luciferin-PPXE luminescence; series mostly up to 57.1 µM. Summed up: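 Luminescent readout of luciferin produced by CYP3A4 (20 nM) dealkylation of Luciferin-PPXE, 25 uM (its KM). NADPH-driven reaction ran 60 min at RT after 10 min compound preincubation; data scaled to 57 uM ketoconazole as 100% inhibition.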

For test [12] the target is unchanged. Description: qHTS Assay for Activators of Cytochrome P450 3A4 (AID 885; active means well fitted curve in the direction sought with a large enough effect; an effect the other way counts as inactive or inconclusive; further: nearly all actives have a fitted effect of over 65% in size). The note with it: recombinant CYP3A4, Luciferin-PPXE luminescence, 60 min; series mostly up to 11.4 µM. Summed up:
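Human CYP3A4 dealkylates Luciferin-PPXE to luciferin, which luciferase detection converts to light. Substrate was at its KM (25uM), buffer 200mM KPO4, reaction 60 min at RT.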

The nature of test [13]: qHTS Assay for Identification of Small Molecule Agonists for Hypoxia Response Element Signaling Pathway (AID 914; active means well fitted activation curve with a large enough effect in the signal ratio, with a control signal flat, not every such curve was filed as active; the % refers to the signal ratio; further: % of control where 0% means no effect). The note with it: ME-180 (cervical carcinoma) HRE-bla reporter, beta-lactamase ratio, CoCl2, 17 h; activation: active compounds read high. The gist of the method:
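In Opti-MEM containing 0.5% dialyzed FBS and 10 mM HEPES, ME-180 HRE-bla cells received a compound titration and EC50 CoCl2. They were incubated 17 hours, then CCF4-loaded 2.5 hours at room temperature before ratio reading.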

Test [14] addresses Cytochrome P450 2C9 (Homo sapiens) (UniProt P11712). As to the kind of experiment: qHTS Assay for Inhibitors and Substrates of Cytochrome P450 2C9 (AID 883; active means well fitted curve in the direction sought with a large enough effect; an effect the other way counts as inactive or inconclusive; further: potency means the concentration at half of the fitted maximal effect; nearly all actives have a fitted effect of over 60% in size). The note with it: recombinant CYP2C9, luciferin-H luminescence, 60 min; series mostly up to 11.4 µM. Summed up:
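CYP2C9 deoxyluciferin hydroxylation, 37C, 60 min with NADPH regeneration; 10nM enzyme, 100uM Luciferin-H (KM). Glo detection reagent stopped reaction; luminescence normalized to sulphaphenazole (57uM) full inhibition.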

For test [15], the target named is Cytochrome P450 2D6 (Homo sapiens) (UniProt P10635). As to the kind of experiment: qHTS Assay for Inhibitors and Substrates of Cytochrome P450 2D6 (AID 891; active means well fitted curve in the direction sought with a large enough effect; an effect the other way counts as inactive or inconclusive; further: potency means the concentration at half of the fitted maximal effect; nearly all actives have a fitted effect of over 60% in size). The note with it: recombinant CYP2D6, luciferin-ME EGE luminescence; series mostly up to 11.4 µM. Summed up:
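Luminescent read-out of luciferin formed by 5 nM human CYP2D6 demethylating 30 uM Luciferin-ME EGE (Km level) over 60 min at room temperature after NADPH regeneration addition. Data normalized to full inhibition by 1.43 uM quinidine.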

Test [16] has as its target ATP-dependent 6-phosphofructokinase (Trypanosoma brucei brucei) (UniProt O15648). As to the kind of experiment: qHTS Assay to Find Inhibitors of T. brucei phosphofructokinase: hit validation (AID 492961; active means well fitted curve in the direction sought with a large enough effect; an effect the other way counts as inactive or inconclusive). The note with it: T. brucei PFK, ADP-Glo luminescence; series mostly up to 51.4 µM. Summed up:
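Reaction: 0.1 M triethanolamine pH 8.0, 5 mM MgCl2, F6P 0.5 mM, ATP 0.1 mM, PFK 1.25 nM, 45 min RT. Read-out: ADP-Glo luminescence. Analysis: concentration-response fits, classed by r2 and efficacy.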

Test [17] in a line: qHTS profiling for inhibitors of Plasmodium falciparum proliferation (AID 504749; active means well fitted curve in the direction sought with a large enough effect; an effect the other way counts as inactive or inconclusive; further: nearly all actives have a fitted effect of over 60% in size; further: potency means the concentration at half of the fitted maximal effect;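 on activity, negative = inhibition: 0% = DMSO vehicle and full inhibition = artemisinin control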). The note with it: P. falciparum in erythrocytes, SYBR Green DNA, 72 h; at 28.7 µM (top of the series); parasite line B. Summed up: (§1)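 Quantitative HTS: compounds pinned into medium, infected erythrocytes added (0.3% parasitemia, 2.5% hematocrit), 72 h culture at 37 C under 5% CO2. Saponin/Triton lysis with SYBR Green I, overnight RT, then fluorescence read.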

Test [18] relates to CP192. Described as above. The note with it: P. falciparum in erythrocytes, SYBR Green DNA, 72 h; series mostly up to 28.7 µM. The gist of the method:
as §1

Test [19] relates to CP203. The test is described as above. The note with it: P. falciparum in erythrocytes, SYBR Green DNA, 72 h; series mostly up to 28.7 µM. Summed up: as §1
The subject of test [20] is W2. The description is as above. The note with it: P. falciparum in erythrocytes, SYBR Green DNA, 72 h; series mostly up to 28.7 µM. Summed up: as §1

Unmarked numbers belong to inactive results. Inconclusive results are not listed. The source made the active and inactive calls. Unless noted, the call rests on the fitted dose curve; in most records, active means well fitted curve in either direction with a large enough effect (not every such curve was filed as active); inconclusive means small, poorly fitted or top-dose-only effect, or another doubt; inactive means flat fitted curve, though single readings scatter.

Cytochrome P450 3A4 (Homo sapiens), sequence (P08684 whole entry, looked up): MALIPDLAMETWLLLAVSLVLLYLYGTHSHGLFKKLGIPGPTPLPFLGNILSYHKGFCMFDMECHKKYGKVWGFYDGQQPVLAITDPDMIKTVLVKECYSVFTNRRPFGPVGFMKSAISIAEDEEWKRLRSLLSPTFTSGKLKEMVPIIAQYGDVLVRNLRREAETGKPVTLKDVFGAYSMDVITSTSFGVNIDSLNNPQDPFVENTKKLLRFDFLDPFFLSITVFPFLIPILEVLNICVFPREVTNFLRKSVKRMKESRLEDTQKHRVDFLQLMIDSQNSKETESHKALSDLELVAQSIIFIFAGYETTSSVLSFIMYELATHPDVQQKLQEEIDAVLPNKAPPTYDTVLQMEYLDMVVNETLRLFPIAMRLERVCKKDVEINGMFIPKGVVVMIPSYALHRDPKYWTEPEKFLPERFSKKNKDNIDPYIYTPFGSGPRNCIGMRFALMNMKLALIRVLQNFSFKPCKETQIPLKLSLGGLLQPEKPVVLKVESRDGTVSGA
3',5'-cyclic-AMP phosphodiesterase 4B (Homo sapiens), sequence (Q07343 whole entry, looked up): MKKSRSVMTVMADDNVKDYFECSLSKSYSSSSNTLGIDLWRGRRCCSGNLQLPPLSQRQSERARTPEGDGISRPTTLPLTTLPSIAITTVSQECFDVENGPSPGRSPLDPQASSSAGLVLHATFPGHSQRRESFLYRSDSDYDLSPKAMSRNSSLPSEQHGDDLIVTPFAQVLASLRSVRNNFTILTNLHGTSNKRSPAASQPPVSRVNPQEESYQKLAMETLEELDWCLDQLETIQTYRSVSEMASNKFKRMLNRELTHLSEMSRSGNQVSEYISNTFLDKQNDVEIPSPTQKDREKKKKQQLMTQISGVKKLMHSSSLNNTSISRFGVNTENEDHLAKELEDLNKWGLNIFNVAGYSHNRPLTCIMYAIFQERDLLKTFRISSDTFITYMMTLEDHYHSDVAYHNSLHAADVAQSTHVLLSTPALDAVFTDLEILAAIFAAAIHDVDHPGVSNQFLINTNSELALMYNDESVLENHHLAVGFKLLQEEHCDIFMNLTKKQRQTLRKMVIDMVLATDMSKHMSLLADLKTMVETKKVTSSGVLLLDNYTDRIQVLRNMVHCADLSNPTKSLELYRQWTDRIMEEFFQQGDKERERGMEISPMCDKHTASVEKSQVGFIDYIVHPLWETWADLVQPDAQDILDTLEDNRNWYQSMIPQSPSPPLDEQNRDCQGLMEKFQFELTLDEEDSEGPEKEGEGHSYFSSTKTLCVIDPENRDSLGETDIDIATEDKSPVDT
Cytochrome P450 1A2 (Homo sapiens), sequence (P05177 whole entry, looked up): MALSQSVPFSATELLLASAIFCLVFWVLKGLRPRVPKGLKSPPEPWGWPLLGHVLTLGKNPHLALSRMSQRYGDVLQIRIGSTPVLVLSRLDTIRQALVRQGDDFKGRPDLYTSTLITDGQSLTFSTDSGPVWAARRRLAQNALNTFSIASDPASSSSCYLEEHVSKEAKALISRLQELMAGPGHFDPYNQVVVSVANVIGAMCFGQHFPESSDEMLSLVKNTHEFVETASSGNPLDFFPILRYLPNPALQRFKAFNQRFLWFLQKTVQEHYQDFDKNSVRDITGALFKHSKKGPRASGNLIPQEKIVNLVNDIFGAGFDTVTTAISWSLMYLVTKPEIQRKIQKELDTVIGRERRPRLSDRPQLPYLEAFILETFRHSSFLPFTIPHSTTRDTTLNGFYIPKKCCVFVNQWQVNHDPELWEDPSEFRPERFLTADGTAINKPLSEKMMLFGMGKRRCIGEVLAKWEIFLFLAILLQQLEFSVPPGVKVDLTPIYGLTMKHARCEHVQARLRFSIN
Glucocorticoid receptor (Homo sapiens), sequence (P04150 whole entry, looked up, the tested form may be a part): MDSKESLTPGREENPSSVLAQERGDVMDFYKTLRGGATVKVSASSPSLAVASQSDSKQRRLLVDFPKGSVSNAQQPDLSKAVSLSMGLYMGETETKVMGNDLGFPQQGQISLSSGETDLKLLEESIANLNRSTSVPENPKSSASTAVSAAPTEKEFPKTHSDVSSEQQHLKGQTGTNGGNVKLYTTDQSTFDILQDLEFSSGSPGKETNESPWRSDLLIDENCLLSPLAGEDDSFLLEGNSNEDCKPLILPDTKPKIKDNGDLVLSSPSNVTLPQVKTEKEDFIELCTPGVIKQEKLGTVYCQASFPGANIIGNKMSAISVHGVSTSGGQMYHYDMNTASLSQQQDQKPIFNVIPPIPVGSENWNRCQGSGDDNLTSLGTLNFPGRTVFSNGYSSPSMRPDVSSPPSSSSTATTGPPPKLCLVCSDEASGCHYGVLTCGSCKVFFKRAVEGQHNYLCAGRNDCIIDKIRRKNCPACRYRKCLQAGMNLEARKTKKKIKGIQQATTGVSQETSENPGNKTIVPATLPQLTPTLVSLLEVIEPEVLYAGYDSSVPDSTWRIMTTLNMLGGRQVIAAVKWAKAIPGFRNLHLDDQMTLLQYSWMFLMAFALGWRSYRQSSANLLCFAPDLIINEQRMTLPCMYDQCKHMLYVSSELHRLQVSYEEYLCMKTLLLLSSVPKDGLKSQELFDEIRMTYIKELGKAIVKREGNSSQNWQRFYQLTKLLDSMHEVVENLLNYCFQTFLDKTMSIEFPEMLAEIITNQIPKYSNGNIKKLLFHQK
Lysosomal acid glucosylceramidase (Homo sapiens), sequence (P04062 whole entry, looked up): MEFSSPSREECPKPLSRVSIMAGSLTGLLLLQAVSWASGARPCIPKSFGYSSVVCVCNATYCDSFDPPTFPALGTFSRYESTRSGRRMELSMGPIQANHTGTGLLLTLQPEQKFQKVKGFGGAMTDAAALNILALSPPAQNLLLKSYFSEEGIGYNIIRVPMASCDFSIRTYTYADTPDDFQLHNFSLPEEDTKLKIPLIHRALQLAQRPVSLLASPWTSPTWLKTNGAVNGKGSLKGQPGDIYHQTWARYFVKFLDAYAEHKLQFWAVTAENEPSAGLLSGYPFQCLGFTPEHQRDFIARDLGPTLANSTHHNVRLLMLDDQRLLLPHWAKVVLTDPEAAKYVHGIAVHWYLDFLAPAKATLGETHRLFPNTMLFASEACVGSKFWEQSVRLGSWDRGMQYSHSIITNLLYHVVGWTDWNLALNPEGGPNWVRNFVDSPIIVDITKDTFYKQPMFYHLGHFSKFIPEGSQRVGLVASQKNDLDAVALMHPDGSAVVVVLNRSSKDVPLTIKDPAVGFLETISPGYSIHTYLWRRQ
Cytochrome P450 2C19 (Homo sapiens), sequence (P33261 whole entry, looked up): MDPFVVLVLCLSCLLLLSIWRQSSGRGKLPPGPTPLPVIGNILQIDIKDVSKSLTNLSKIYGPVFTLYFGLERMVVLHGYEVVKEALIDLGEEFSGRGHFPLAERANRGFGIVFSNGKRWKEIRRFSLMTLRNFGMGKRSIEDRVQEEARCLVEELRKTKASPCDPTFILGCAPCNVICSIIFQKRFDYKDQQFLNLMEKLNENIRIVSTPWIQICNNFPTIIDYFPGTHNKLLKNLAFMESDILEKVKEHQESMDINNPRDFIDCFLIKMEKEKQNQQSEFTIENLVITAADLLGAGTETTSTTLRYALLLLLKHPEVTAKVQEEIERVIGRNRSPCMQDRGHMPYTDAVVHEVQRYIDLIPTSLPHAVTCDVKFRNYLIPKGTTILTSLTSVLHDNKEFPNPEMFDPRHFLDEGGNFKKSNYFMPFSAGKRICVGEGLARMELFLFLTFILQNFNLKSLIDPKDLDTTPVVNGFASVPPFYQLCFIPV
Cytochrome P450 2C9 (Homo sapiens), sequence (P11712 whole entry, looked up): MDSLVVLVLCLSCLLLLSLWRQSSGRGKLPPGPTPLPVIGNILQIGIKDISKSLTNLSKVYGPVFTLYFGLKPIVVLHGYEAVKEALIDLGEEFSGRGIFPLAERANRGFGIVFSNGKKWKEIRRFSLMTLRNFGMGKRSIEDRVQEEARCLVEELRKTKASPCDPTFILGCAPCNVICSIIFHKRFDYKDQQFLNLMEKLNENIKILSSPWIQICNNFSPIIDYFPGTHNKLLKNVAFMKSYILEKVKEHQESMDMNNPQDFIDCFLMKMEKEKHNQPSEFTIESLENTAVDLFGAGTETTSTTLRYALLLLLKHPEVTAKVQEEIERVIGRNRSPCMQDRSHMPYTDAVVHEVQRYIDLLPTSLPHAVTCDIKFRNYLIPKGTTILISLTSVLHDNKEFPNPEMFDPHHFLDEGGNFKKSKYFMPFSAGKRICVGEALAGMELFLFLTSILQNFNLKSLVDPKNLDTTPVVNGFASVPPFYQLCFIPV
ATP-dependent 6-phosphofructokinase (Trypanosoma brucei brucei), sequence (O15648 whole entry, looked up): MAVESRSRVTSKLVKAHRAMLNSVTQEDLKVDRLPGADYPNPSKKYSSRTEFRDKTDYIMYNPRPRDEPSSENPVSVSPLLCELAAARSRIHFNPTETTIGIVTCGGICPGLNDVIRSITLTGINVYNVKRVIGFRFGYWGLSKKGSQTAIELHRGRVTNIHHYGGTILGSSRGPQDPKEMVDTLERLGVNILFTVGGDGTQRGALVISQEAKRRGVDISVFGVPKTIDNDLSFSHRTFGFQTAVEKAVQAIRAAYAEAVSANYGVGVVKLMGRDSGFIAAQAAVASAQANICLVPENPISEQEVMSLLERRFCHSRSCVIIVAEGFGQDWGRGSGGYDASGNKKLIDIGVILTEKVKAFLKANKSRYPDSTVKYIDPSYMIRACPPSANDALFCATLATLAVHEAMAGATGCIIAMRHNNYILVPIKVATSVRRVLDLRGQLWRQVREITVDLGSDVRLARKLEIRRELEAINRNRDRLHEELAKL

As for `O=c1[nH]c(=S)c2[nH]c(=O)n(-c3ccccc3)c2[nH]1`, the figures for the Potency in [1] and in [6] were greater than 11.4 µM and greater than 9.22 µM, respectively. The activity change, negative = inhibition in [2] was 12.1%; in [4], 15.1%. The Potency result in test [3], in test [7], in [8] and in test [9] was “inactive” in each case. In [5], the activity, negative = inhibition is 8.32%.

Regarding `Cc1ccc(C)c(C(=N)c2ccccc2Cc2ccccc2)c1`, the Potency was greater than 11.4 µM in test [1], greater than 46 µM in test [10], greater than 9.22 µM in test [6] and 3.98 µM (active) in test [11]. The activity change, negative = inhibition in test [2] is 1.26%; in [3], -6.8% [at 2.29 µM]; in test [4] it was -12.9%. For the same molecule, the Potency entry in test [7], in test [8] and in test [12] was “inactive” in each case.

`O=C(Nc1ccc2ncccc2c1)Nc1ccc2ncccc2c1`: the Potency is greater than 11.4 µM in test [1] and greater than 9.22 µM in [6]. Also, the activity change, negative = inhibition in test [2] is -16.2%; in test [3], -28.5% [at 2.29 µM]; in test [4], 21.4%. The activity, negative = inhibition in test [5] was -14.3%. Moreover, the Potency entry in test [7] and in test [8] was “inactive” throughout. Further, the activation in test [13] is -12.2%.

In the case of `CC(C)(N)CO[C@H]1C[C@H]2CC[C@@]1(C)C2(C)C`, the Potency is greater than 11.4 µM in [1], greater than 46 µM in test [10] and greater than 9.22 µM in [6]. In addition, the figures for the activity change, negative = inhibition in test [2] and in test [4] were 4.93% and 3.38%, respectively. Besides, the Potency entry in test [3], in test [7] and in [8] was “inactive” throughout.

For the molecule `Cc1c2cnccc2c(C)c2c1c1ccccc1n2CCOC(=O)c1ccccc1`, the Potency in test [1] is greater than 11.4 µM; in test [3], 79.4 nM (active); in test [10], greater than 46 µM; in test [6], greater than 9.22 µM; in test [14], 3.16 µM (active); in [15], 3.16 µM (active). Also, the activity change, negative = inhibition in test [2] was 2.26%; in test [4] it was -4.41%. Moreover, the Potency result in test [7], in [8] and in [12] was “inactive” throughout.

`O=C(O)[C@@H](O)[C@@H](O)[C@H](O)[C@H](O)CO`: the Potency in test [1] is greater than 11.4 µM; in test [20], 4.78 µM (active). In addition, the figures for the activity change, negative = inhibition in test [2], in test [3] and in test [4] were -1.8%, -5.5% [at 2.29 µM] and 5.42%, respectively. The activity, negative = inhibition in test [5] is -3.53%; in test [17], -24%. The Potency result in [7], in test [8], in [18] and in test [19] was “inactive” throughout. In test [16], the call was inactive.

For `NCCSc1nc2ccccc2s1`, the Potency in test [1] is greater than 11.4 µM; in [3], 316 nM (active); in test [10], greater than 46 µM; in test [6] it was greater than 9.22 µM; in test [14], 1.58 µM (active); in [9], 1.58 µM (active). Also, the activity change, negative = inhibition was 1.91% in [2] and 7.28% in [4]. Moreover, the Potency entry in test [7], in test [8] and in test [12] was “inactive” in each case.
